POLH inh – inhibitors of human DNA polymerase eta | Q9Y253 | recombinant Pol eta, fluorescent DNA replication assay | Potency, µM (doses to about 114 µM), for the others: at the highest dose activity change, negative = inhibition, usual class: inhibitors | actives 1.2% (n = 390,000); further: potency means the concentration at half of the fitted maximal effect; on the % scale 0 is the no-effect control and ±100 the full control effect
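Fluorescent replication assay: 50 nM final substrate added after a 15 min room-temperature compound preincubation with 10 nM enzyme. Signal taken at 0 min and again at 10 min.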
WRN helicase inh – blocks human WRN helicase | Q14191 | AID 651768 | Potency, µM (doses to about 114 µM), inactives show at the top dose activity change, negative = inhibition, hits mostly inhibitors | actives 0.46% (n = 360,000) | WRN helicase unwinding, fluorescent forked duplex, kinetic; further: potency means the concentration at half of the fitted maximal effect; on the % scale 0 is the no-effect control and ±100 the full control effect; nearly all actives have a fitted effect of over 55% in size
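Enzyme (20 nM final) and test compound sit together 15 min at room temperature before substrate addition. Substrate is a single-forked duplex oligonucleotide (100 nM) labelled with fluorophore and quencher, with 2 mM ATP; helicase unwinding raises red fluorescence, read kinetically.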
Pol iota inh – blocks human DNA polymerase iota activity; Q9UNA4; Pol iota fluorescent replication assay, 10 min; Potency, µM (titrated, usually from 115 µM), for inactives: at the top dose activity, negative = inhibition, hits mostly inhibitors; actives 1% (n = 390,000); AID 588590; further: potency means the concentration at half of the fitted maximal effect
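Fluorescent replication assay read twice, at 0 min and 10 min after adding 50 nM (final) substrate. Enzyme (10 nM) and compounds were first incubated 15 min at room temperature; enzyme-free buffer wells were negative controls.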
PI5P4Ka inh – inhibitors of human PI5P4K alpha | P48426 | PI5P4Kalpha enzyme, ADP-Glo luminescence, 60 min; active compounds read low | max response, % | actives 1.2% (n = 330,000); active means max response of -50% or lower; inconclusive means between -30% and -50%; inactive means -30% or higher; further: value at the top dose of about 77 µM; on the % scale 0 is the no-effect control and ±100 the full control effect
Target sequence (P48426 whole entry, looked up): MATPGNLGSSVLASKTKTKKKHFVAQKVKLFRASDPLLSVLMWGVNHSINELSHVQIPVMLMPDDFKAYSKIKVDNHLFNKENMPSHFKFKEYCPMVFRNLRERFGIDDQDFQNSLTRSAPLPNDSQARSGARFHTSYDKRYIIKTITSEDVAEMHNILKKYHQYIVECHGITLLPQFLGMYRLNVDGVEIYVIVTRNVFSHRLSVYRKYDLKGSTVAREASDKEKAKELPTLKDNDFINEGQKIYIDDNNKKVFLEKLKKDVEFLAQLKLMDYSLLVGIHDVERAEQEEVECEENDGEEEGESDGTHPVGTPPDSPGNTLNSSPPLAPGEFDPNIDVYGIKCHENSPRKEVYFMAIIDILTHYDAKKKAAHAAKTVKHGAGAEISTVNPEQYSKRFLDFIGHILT
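ADP-Glo luminescence end-point after a 60 min room-temperature kinase reaction. PI5P4Kalpha and substrate in HEPES pH 7.4 buffer with EGTA, 0.1% CHAPS and 5% DMSO; ATP at 5 microM final.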
Pol kappa inh – DNA polymerase kappa (human) inhibition; Q9UBT6; purified Pol kappa, fluorescent DNA synthesis assay, 10 min; Potency, µM (series often up to 107 µM), inactives show at the highest dose activity, negative = inhibition, usual class: inhibitors; actives 0.53% (n = 400,000); AID 588579; further: potency means the concentration at half of the fitted maximal effect; on the % scale 0 is the no-effect control and ±100 the full control effect
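Readout: fluorescence, taken kinetically at 0 and 10 min. Conditions: 10 nM Pol kappa, 15 min RT compound preincubation, 50 nM substrate final. Controls: enzyme-free buffer wells.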
Pol beta inh – inhibitors of human DNA polymerase beta; P06746; Pol beta primer extension/strand displacement, fluorescence kinetic; Potency, µM (top dose mostly 114 µM), inactives show at the highest dose activity change, negative = inhibition, hits mostly inhibitors; actives 1.3% (n = 340,000); AID 485314; further: potency means the concentration at half of the fitted maximal effect; on the % scale 0 is the no-effect control and ±100 the full control effect
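Kinetic readout of DNA synthesis with strand displacement by Pol beta. Compound and 10 nM enzyme sit 15 min at room temperature; 50 nM substrate starts the reaction, read immediately and at 10 min.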
* hit, by the source's call; ? = inconclusive; . = not tested or not shown; [ ] = another dose, or the depositor's remark. Only some compounds are listed: those with a hit (about 2.8% of all), similar ones and a draw of the others. Unless noted, the call rests on the fitted dose curve; in most records, active means well fitted curve in the direction sought with a large enough effect; inconclusive means small, poorly fitted or top-dose-only effect, or another doubt; inactive means no such curve, though single readings can be large; an effect the other way counts as inactive or inconclusive.

SMILES	POLH inh	WRN helicase inh	Pol iota inh	PI5P4Ka inh	Pol kappa inh	Pol beta inh
N#Cc1ncc(Br)cn1	.	.	31.3%	.	7.0%	.
N[C@H](CCP(=O)(O)O)C(=O)O	.	.	.	.	-7.4%[19.4 µM]	.
COc1cc(C=C2C(=O)NC(=O)NC2=O)ccc1O	11.4%	-0.5%	-16.7%	-29.2	5.6%	0.9%
O=Cc1c(C(=O)O)n(Cc2ccc(Cl)cc2)c2ccccc12	50.1µM*	-19.1%	?	-16.1	-16.3%	?
c1ccc(-c2nc(N3CCOCC3)s[n+]2-c2ccccc2)cc1	-9.6%	?	24.6%	-66.8*	3.4%	29.6%
Cc1cc(C=C2C(=O)N(C)C(=S)N(C)C2=O)c(C)n1C1CCCCC1	14.1µM*	-5.9%[11.6 µM]	?	?	-21.8%	39.8µM*
CCN(CC)c1ccc(/C=C2\C(=O)NC(=S)N(c3ccc(OC)cc3OC)C2=O)o1	-15.1%	-34.8%	88.8%	6.7	-6.5%	.
O=C(CSc1nc(-c2cccs2)nc2cc(=O)[nH]n12)Nc1ccc(F)cc1	-23.3%	.	?	.	-13.8%	1.8%
CCCCNC(=O)/C(C#N)=c1\s/c(=C\c2ccccc2OC(F)F)c(=O)n1CCCOC	-8.1%	-10.9%[57.1 µM]	31.5%	7.4	-2.3%	34.2%
COc1ccc(Cc2c(O)[nH]c(=S)[nH]c2=O)cc1	14.8%	-35.9%	-4.0%	-56.1*	-8.8%	9.4%
CSc1ncc(/C=C2/C(=O)NC(=O)N(c3ccc(C(C)C)cc3)C2=O)cn1	-6.3%	50.1µM*	4.1%	?	-1.1%	-14.3%
CN(CC(=O)NC(=O)NCc1ccco1)CC(=O)Nc1ccccc1Cl	?	1.5%[11.6 µM]	50.1µM*	-24.0	?	7.7%
COc1cc2c(cc1O)[C@H]1Cc3ccc(OC)c(O)c3CN1CC2	.	.	.	.	-1.0%[12 µM]	.
O=C1NC(=O)C(=Cc2ccccc2Oc2ccc(F)cc2)C(=O)N1	-11.0%	31.6µM*	110.8%	?	4.5%	7.2%
O=C(O)CCn1cc(C=C2C(=O)NC(=S)NC2=O)c(-c2cccc(Cl)c2)n1	?	44.7µM*	64.3%	-86.3*	-35.2%	-17.1%
CNS(=O)(=O)c1ccc(-c2ccc(C=C3C(=O)NC(=O)NC3=O)o2)cc1	-7.6%	?	22.4µM*	-19.7	3.3%	?
NS(=O)(=O)c1ccc(-c2ccc(C=C3C(=O)NC(=O)NC3=O)o2)cc1	18.2%	-24.3%[11.6 µM]	?	-63.9*	-17.7%	18.2%
COc1ccc(N=Cc2c(O)n(-c3ccc(C)cc3)c(=O)[nH]c2=O)cc1	-0.2%	0.1%	-12.2%	0.0	0.3%	98.6%
CC(C)C[C@H](NC(=O)[C@@H](N)Cc1ccccc1)C(=O)N[C@@H](Cc1ccccc1)C(=O)N[C@@H](CCC(N)=O)C(=O)N1CCC[C@H]1C(=O)N[C@@H](CCC(N)=O)C(=O)N[C@@H](CCCN=C(N)N)C(=O)N[C@@H](Cc1ccccc1)C(N)=O	.	.	.	.	15.7%[60.1 µM]	.
COc1ccc(N2C(=O)NC(=O)/C(=C/c3ccc4c(c3)Cc3ccccc3-4)C2=O)cc1	.	.	.	.	.	7.2%
C[C@@H](Cc1cccc(C(F)(F)F)c1)NCCCc1ccccc1	.	.	.	.	-12.1%[19.4 µM]	.
O=c1[nH]c(=O)n(CCC2=CCCCC2)c(O)c1/C=N/Nc1cccc2ccccc12	?	-10.1%	-0.2%	-65.2*	-14.0%	?
Cc1cc(C)cc(N2C(=O)NC(=O)/C(=C\c3cccn3-c3ccccc3)C2=O)c1	-5.0%	?	?	0.1	-16.5%	-2.7%
CCCCCCC(N)CC(=O)O (stereo not drawn)	-5.6%	-5.5%	7.4%	0.0	-2.0%	11.1%
CC(C)(C)C(O)C(Cc1ccc(Cl)cc1Cl)n1cncn1 (stereo not drawn)	.	.	.	.	14.2%[60.1 µM]	.
SMILES	POLH inh	WRN helicase inh	Pol iota inh	PI5P4Ka inh	Pol kappa inh	Pol beta inh
COc1ccc(CN2C(=O)NC(=O)/C(=C/c3cc(OC)c(OC)c(OC)c3)C2=O)cc1	0.7%	44.7µM*	21.2%	-50.7*	-7.2%	-2.0%
C[C@@H]([C@@H](O)c1ccccc1)N(C)C(=O)Cc1ccccc1	-17.5%	1.3%	29.7%	-0.3	-15.5%	.
N#Cc1c(Oc2cccc(OS(=O)(=O)CCCC(F)(F)F)c2)cccc1C(F)(F)F	.	.	.	.	3.0%[60.1 µM]	.
Cc1ccc(S(=O)(=O)N(CC(=O)N/N=C\c2cccs2)c2cccc3cccnc23)cc1	?	-10.7%	?	-23.5	-10.2%	39.8µM*
CC(C)C[C@H]1C(=O)N2CCCC2[C@]2(O)O[C@](NC(=O)[C@@H]3C=C4c5cccc6[nH]c(Br)c(c56)C[C@H]4N(C)C3)(C(C)C)C(=O)N12 (stereo partly drawn)	-10.5%[57.1 µM]	.	-10.8%[58.9 µM]	.	-6.8%[19.4 µM]	-7.4%[57.1 µM]
Oc1ccc(Cl)cc1Sc1cc(Cl)ccc1O	-3.2%	?	?	25.7	-21.6%	.
Cc1ccccc1-n1c(O)c(/C=C/C=Nc2ccccc2)c(=O)[nH]c1=O	?	?	79.4µM*	?	-14.5%	-3.0%
O=C(Oc1ccccc1)N1CCC[C@@]2(CCN(Cc3ccccc3)C2)C1	.	.	.	.	0.9%[60.1 µM]	.
CCCCN1C(=O)/C(=C/c2ccc(N3CCCCCC3)cc2)C(=O)NC1=S	.	.	.	.	.	-15.8%
CC(=O)Oc1c2c(c(CC=C(C)C)c3c1C(=O)C1=CC4CC5C(C)(C)OC(C/C=C(\C)C(=O)O)(C4=O)[C@]15O3)OC(C)(CCC=C(C)C)C=C2 (stereo partly drawn)	.	.	.	.	25.1µM*	.
Cc1ccc(CCNC(=O)Cn2nc(C)c3c(C)n(-c4ccc(C)cc4)nc3c2=O)cc1	?	.	-7.1%	.	-2.2%	79.4µM*
O=[N+]([O-])c1cc(-c2ccc([As](=O)(O)O)cc2)ccc1[As](=O)(O)O	.	.	.	.	.	20µM*
CCc1ccc(N2C(=O)NC(=O)/C(=C/c3cccn3CCOc3ccc(C(C)CC)cc3)C2=O)cc1 (stereo not drawn)	-7.8%	-5.0%[57.1 µM]	?	-52.7*	-22.5%	17.4%
NCCNC[C@@H](N)CCCN=C(N)N[N+](=O)[O-]	.	.	.	.	10.7%[60.1 µM]	.
Cc1[nH]n(-c2ccccc2)c(=O)c1C(c1ccc([N+](=O)[O-])cc1)c1c(C)[nH]n(-c2ccccc2)c1=O	-6.5%	-16.4%[11.6 µM]	0.708µM*	-14.0	-3.2%	6.6%
O=C1NC(=S)N(c2ccc(F)cc2)C(=O)/C1=C/c1ccco1	.	.	.	.	.	0.562µM*
O=[N+]([O-])c1ccc(C(c2ccc([N+](=O)[O-])cc2)c2ccc([N+](=O)[O-])cc2)cc1	-8.1%	-4.1%	24.7%	4.1	-2.8%	.
Cn1cccc1/C=C1\C(=O)NC(=O)N(CCC2=CCCCC2)C1=O	-6.9%	0.5%	?	-21.3	-14.1%	1.0%

Compound activity deposited in PubChem by National Center for Advancing Translational Sciences (NCATS).
